From PubChem BioAssay (Tox21) come the findings set out here.

Results filed as inconclusive are left out. A number with no mark means an inactive call. The source made the active and inactive calls. Unless noted, calls follow the shape of the dose curve; as a rule, active = well fitted curve in the direction sought with a large enough effect in the repeat runs; inconclusive = weak or mixed curves; inactive = no such curve, though single readings can be large; an effect the other way counts as inactive or inconclusive.

Assay [1] can be described thus: qHTS assay to identify small molecule agonists of the vitamin D receptor (VDR) signaling pathway - cell viability counter screen (AID 743224). Also: % is scaled to controls: 0 for no effect and ±100 for the full control effect; nearly all actives have a fitted effect of over 50% in size. The procedure, abridged: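 Counter screen for cytotoxicity: VDR-bla cells at 2,000 cells/well, 16 h compound exposure, then CellTiter-Glo luminescence after the beta-lactamase measurement.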
The nature of assay [2]: qHTS assay to identify small molecule antagonists of the vitamin D receptor (VDR) signaling pathway - cell viability counter screen (AID 743225). Also: % is scaled to controls: 0 for no effect and ±100 for the full control effect; nearly all actives have a fitted effect of over 50% in size. The procedure, abridged:
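Cytotoxicity counter screen read by CellTiter-Glo luminescence (30 min, room temperature) in the same wells as the VDR-bla antagonist readout. HEK 293T VDR-UAS-bla cells had 16 h at 37C with compound and 3 nM (final) 1-alpha,25-dihydroxyvitamin D3, then 2 h with FRET substrate.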

Assay [3] in a line: qHTS assay to identify small molecule agonists of the NFkB signaling pathway (AID 1159509; active = well fitted curve in the direction sought with a large enough effect in the signal ratio in the repeat runs, not every such curve was filed as active; the % refers to the signal ratio; also: % is scaled to controls: 0 for no effect and ±100 for the full control effect). The procedure, abridged:
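Pathway activation was measured in ME-180 cells stably expressing beta-lactamase under NF-kB response element control. Substrate cleavage was read as the 460/530 nm emission shift after 5 hr compound incubation.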

Assay [4] is described as follows: qHTS assay to identify small molecule agonists of the NFkB signaling pathway - cell viability counter screen (AID 1159515; calls by dose curve; also: % is scaled to controls: 0 for no effect and ±100 for the full control effect; nearly all actives have a fitted effect of over 55% in size). An outline of the steps: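 Counter screen run alongside the NFkB-bla agonist assay: ME-180 reporter cells exposed to compounds for 5 hr, then lysed with CellTiter-Glo in the same wells. Luminescence, read after 30 min, reflects viable cells.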

Assay [5] is described as follows: qHTS assay to identify small molecule agonists of the endoplasmic reticulum stress response signaling pathway (AID 1159516; active = well fitted activation curve with a large enough effect in the signal ratio in the repeat runs, not every such curve was filed as active; the % refers to the signal ratio; also: % is scaled to controls: 0 for no effect and ±100 for the full control effect). An outline of the steps:
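For this screen, HeLa cells stably carrying beta-lactamase under the ER stress response element received test compounds, positive controls or DMSO for 5 hr at 37 C; B/G FRET substrate was then added and dual-wavelength emission recorded.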

The nature of assay [6]: qHTS assay to identify small molecule agonists of the endoplasmic reticulum stress response signaling pathway - cell viability counter screen (AID 1159517; calls by dose curve; also: % is scaled to controls: 0 for no effect and ±100 for the full control effect; nearly all actives have a fitted effect of over 50% in size). The procedure, abridged: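 Cpd-treated ESRE-bla HeLa (5 hr, 37 C) → LiveBLAzer 2 hr RT → CellTiter-Glo 30 min RT → luminescence.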
A short description of assay [7]: qHTS assay to identify small molecule antagonists of the retinoid-related orphan receptor gamma (ROR-gamma) signaling pathway - cell viability counter screen (AID 1159520). Also: % is scaled to controls: 0 for no effect and ±100 for the full control effect; nearly all actives have a fitted effect of over 50% in size. The procedure, abridged:
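Tet-on ROR gamma CHO cells (1,000/well) were plated 4 hr, given compounds in DMSO for 2 hr at 37 C, then induced with 1 uM final doxycycline for 16 hr. Viability was read as ATP by CellTiter-Glo luminescence after 30 min.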

The target in assay [8] is Nuclear receptor ROR-gamma (Homo sapiens) (UniProt P51449). The assay is described as follows: qHTS assay to identify small molecule antagonists of the retinoid-related orphan receptor gamma (ROR-gamma) signaling pathway (AID 1159521). The procedure, abridged: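 Antagonist read-out: drop in luminescence (ONE-Glo) from an RORE-LUC reporter in CHO cells with doxycycline-inducible ROR-gamma; 2 hr compound pretreatment, 1 uM doxycycline, 16 hr incubation at 37 C.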

The nature of assay [9]: qHTS assay to identify small molecule agonists of the AP-1 signaling pathway - cell viability counter screen (AID 1159525; calls by dose curve; also: nearly all actives have a fitted effect of over 55% in size). The procedure, abridged: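 Each titration point was normalised to DMSO and tetra n-octyl ammonium bromide controls. The read was Cell Titer Glo luminescence after 30 min at RT, following 5 h compound exposure of ME-180 AP-1-bla cells at 37 °C.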
The nature of assay [10]: qHTS assay to identify small molecule agonists of the AP-1 signaling pathway (AID 1159526; calls by dose curve; also: % is scaled to controls: 0 for no effect and ±100 for the full control effect).
Assay [11] addresses Retinoic acid receptor RXR-alpha (Homo sapiens) (UniProt P19793). The experiment in a line: qHTS assay to identify small molecule agonists of the RXR signaling pathway (AID 1159527; calls by dose curve; also: % is scaled to controls: 0 for no effect and ±100 for the full control effect; nearly all actives have a fitted effect of over 35% in size). An outline of the steps:
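Agonist-mode beta-lactamase reporter assay: HEK 293T RXR-alpha-UAS-bla cells treated 16 hr at 37 C with compounds, 9-cis retinoic acid as positive control. LiveBLAzer FRET substrate, 405 nm excitation, 460/530 nm emission.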

Assay [12] can be described thus: qHTS assay to identify small molecule agonists of the RXR signaling pathway - cell viability counter screen (AID 1159529). An outline of the steps:
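CellTiter-Glo luminescence gave viability in the wells also read for beta-lactamase. Cells (RXR-alpha-UAS-bla HEK 293T, 2% charcoal-stripped FBS medium) had 5 hr plating, then 16 hr compound exposure at 37 C; tetraoctyl ammonium bromide served as positive control.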

Assay [13] can be described thus: qHTS assay to identify small molecule antagonists of the retinoid acid receptor (RAR) signaling pathway - cell viability counter screen (AID 1159551). Also: % is scaled to controls: 0 for no effect and ±100 for the full control effect; nearly all actives have a fitted effect of over 35% in size. The procedure, abridged: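 Measured by luminescent ATP detection, viability reflects C3RL4 cells treated 6 h at 37 C with test chemicals in the presence of 1 uM (final) retinol.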
Assay [14] in a line: qHTS assay to identify small molecule antagonists of the retinoic acid receptor (RAR) signaling pathway (AID 1159552). An outline of the steps:
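Luminescent RARE reporter read-out in C3RL4 cells: 6 hr co-treatment at 37 C of test compounds with retinol at 1 uM final. Cells plated overnight beforehand; luciferase reagent incubated 30 min at room temperature before reading.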

Assay [15] in a line: qHTS assay to identify small molecule antagonists of the estrogen related receptor (ERR) signaling pathway from Tox21 library - cell viability counter screen (AID 1224834). Also: % is scaled to controls: 0 for no effect and ±100 for the full control effect; nearly all actives have a fitted effect of over 30% in size. An outline of the steps:
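Seeded ERR cells were rested 6 h at 37 C/5% CO2 before compounds, positive and negative controls or DMSO were added. Incubation continued for 17.5 h, and viability was then quantified by CellTiter-Fluor fluorescence.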

The target of assay [16] is Luciferin 4-monooxygenase (Photinus pyralis) (UniProt P08659). The assay is described as follows: qHTS assay to identify small molecule inhibitors of firefly luciferase (AID 1224835). Also: % is scaled to controls: 0 for no effect and ±100 for the full control effect; nearly all actives have a fitted effect of over 25% in size. The procedure, abridged: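 Quantitative HTS format; KM concentrations of both substrates. Purified P. pyralis FLuc activity quantified from luminescence images.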
Assay [17] can be described thus: qHTS assay to identify small molecule agonists of the constitutive androstane receptor (CAR) signaling pathway - cell viability counter screen (AID 1224836). Also: % is scaled to controls: 0 for no effect and ±100 for the full control effect; nearly all actives have a fitted effect of over 45% in size. An outline of the steps: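 Cell viability multiplexed with the CAR agonist screen: CellTiter-Fluor fluorescence after 23 hr at 37 C. HepG2-CYP2B6-hCAR cells got compounds at 15 concentrations with PK11195 at 0.75 uM final.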

Assay [18] can be described thus: qHTS assay to identify small molecule antagonists of the constitutive androstane receptor (CAR) signaling pathway - cell viability counter screen (AID 1224837). Also: % is scaled to controls: 0 for no effect and ±100 for the full control effect; nearly all actives have a fitted effect of over 45% in size. The procedure, abridged:
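To flag cytotoxic false antagonists, HepG2 hCAR/CYP2B6-2.2kb cells were treated 23 hr with 15-concentration compound series and 50 nM CITCO at 37 C/5% CO2; CellTiter-Fluor fluorescence was the measured end point.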

The target of assay [19] is Nuclear receptor subfamily 1 group I member 3 (Homo sapiens) (UniProt Q14994). The assay is described as follows: qHTS assay to identify small molecule antagonists of the constitutive androstane receptor (CAR) signaling pathway (AID 1224838).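 Also: HepG2 cells stably expressing hCAR with CYP2B6 luciferase reporter stimulated by CITCO; % is scaled to controls: 0 for no effect and ±100 for the full control effect; nearly all actives have a fitted effect of over 40% in size.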 The procedure, abridged: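 Human hepatoma HepG2 cells expressing hCAR and a CYP2B6 promoter (2.2 kb) luciferase construct; compound titration (15 points) with 50 nM CITCO final, 24 h at 37 C/5% CO2; luminescence via ONE-Glo after 30 min at room temperature.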

The nature of assay [20]: qHTS assay to identify small molecule agonists of the retinoic acid receptor (RAR) signaling pathway (AID 1159553). Also: potency is read from the fitted curve at half-maximal effect. As to activation: % is scaled to controls: 0 for no effect and ±100 for the full control effect. As to conditions: C3RL4 RARE luciferase reporter, agonist, 6 h; activation: at 73.3 µM (top of the series). The procedure, abridged: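 6 hr compound exposure (DMSO vehicle) of overnight-plated C3RL4 RARE-luc cells at 37 C; luminescence quantified after 30 min RT with luciferase reagent.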

Sequence of Retinoic acid receptor RXR-alpha (Homo sapiens) (P19793 whole entry, looked up): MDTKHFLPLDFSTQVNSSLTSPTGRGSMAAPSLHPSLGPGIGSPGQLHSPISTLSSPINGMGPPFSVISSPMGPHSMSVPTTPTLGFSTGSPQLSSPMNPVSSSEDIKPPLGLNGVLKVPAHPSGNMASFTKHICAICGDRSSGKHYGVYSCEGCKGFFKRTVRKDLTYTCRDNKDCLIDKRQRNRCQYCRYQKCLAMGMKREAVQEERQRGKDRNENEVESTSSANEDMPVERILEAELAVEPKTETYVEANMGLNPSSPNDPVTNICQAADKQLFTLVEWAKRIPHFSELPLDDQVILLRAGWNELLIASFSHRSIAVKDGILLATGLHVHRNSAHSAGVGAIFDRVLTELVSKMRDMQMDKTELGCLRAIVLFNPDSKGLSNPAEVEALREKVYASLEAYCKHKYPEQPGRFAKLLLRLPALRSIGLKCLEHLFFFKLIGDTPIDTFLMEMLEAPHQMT
Sequence of Luciferin 4-monooxygenase (Photinus pyralis) (P08659 whole entry, looked up): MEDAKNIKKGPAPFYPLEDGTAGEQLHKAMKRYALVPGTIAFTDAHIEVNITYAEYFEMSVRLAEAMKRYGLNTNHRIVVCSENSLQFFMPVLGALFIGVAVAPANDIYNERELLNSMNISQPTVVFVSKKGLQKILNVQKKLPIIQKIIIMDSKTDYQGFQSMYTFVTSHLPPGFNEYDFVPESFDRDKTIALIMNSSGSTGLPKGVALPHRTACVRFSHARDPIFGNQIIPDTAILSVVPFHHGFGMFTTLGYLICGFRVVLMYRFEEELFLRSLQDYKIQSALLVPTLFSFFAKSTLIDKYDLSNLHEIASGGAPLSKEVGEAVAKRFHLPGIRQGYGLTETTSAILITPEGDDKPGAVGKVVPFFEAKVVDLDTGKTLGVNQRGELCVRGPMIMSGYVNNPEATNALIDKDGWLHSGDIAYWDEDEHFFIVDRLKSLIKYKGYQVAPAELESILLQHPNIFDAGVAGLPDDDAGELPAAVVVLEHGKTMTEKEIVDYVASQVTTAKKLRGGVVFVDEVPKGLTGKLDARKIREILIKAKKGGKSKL
Sequence of Nuclear receptor subfamily 1 group I member 3 (Homo sapiens) (Q14994 whole entry, looked up): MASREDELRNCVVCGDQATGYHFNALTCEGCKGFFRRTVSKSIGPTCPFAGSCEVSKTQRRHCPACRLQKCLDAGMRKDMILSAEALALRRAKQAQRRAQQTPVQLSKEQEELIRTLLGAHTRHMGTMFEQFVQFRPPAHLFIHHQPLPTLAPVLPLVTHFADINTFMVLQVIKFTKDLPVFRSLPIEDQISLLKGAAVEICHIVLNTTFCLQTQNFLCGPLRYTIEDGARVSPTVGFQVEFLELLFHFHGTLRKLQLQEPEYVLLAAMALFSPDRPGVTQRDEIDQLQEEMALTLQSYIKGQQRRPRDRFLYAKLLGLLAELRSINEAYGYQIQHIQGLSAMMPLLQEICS

With `CN=C(NC#N)NCCSCc1csc(N=C(N)N)n1`, the result in assay [1], in [2], in assay [3], in [4], in [5] and in [6] was inactive. Also, the compound was called inactive in assay [7], in [8], in [9], in [10], in [12] and in [13]. In addition, the compound was classed as inactive in [17]. Further, the Potency entry in assay [11], in [14], in [15], in assay [16] and in [18] was “inactive” in each case.

`C=CCOc1cc(Cl)ccc1C(=O)NCCN(CC)CC`: the call in [1], in assay [2], in [3], in [4], in assay [5] and in [6] was inactive. The result in [7], in [8], in assay [9], in assay [10], in assay [12] and in assay [13] was inactive. For the same compound, the compound was classed as inactive in [17]. Further, the Potency result in [11], in [14], in [15] and in [19] was “inactive” in each case.

For `O=c1[nH]c(=O)c2[nH]c(=O)[nH]c2[nH]1`, the activity change, negative = cytotoxicity in [1] is -0.867% [at 13.2 µM]; in assay [6], -24.3% [at 6.95 µM]; in [12], 9.18% [at 6.97 µM]; in assay [13] it was -0.439% [at 8.39 µM]; in assay [18], -10.7% [at 8.39 µM]. Also, the viability change, negative = cytotoxic was 18.1% [at 6.95 µM] in assay [2], 10.8% [at 6.97 µM] in [9], -1.5% [at 8.39 µM] in assay [15] and -1.86% [at 8.39 µM] in assay [17]. The activation in assay [3] was -0.0901% [at 6.95 µM]; in assay [5], -2.27% [at 6.95 µM]; in assay [10], -0.69% [at 6.97 µM]; in assay [11], 3.02% [at 6.98 µM]. Also, the activity, negative = cytotoxic in assay [4] was 1.31% [at 6.95 µM]. In addition, in [7], the activity, negative = cytotoxicity was -0.126% [at 8.39 µM]. Besides, the values for the activity change, negative = inhibition in assay [8] and in assay [16] were 25.7% [at 8.39 µM] and -3.23% [at 10.5 µM], respectively. Also, the activity, negative = inhibition in assay [14] was 2.16% [at 8.39 µM].

With `CCCCC(CC)CNC(=O)CC(C)OC(=O)CCC(=O)O` (stereo unspecified), the result in assay [1], in assay [2], in [3], in assay [4], in assay [5] and in assay [6] was inactive. For the same compound, the result in assay [7], in assay [8], in [9], in assay [10], in assay [12] and in assay [13] was inactive. In assay [17], the compound was classed as inactive. Further, the Potency result in assay [11], in assay [14], in [15], in [18] and in [19] was “inactive” in each case. For the same compound, the Potency in [20] is 29.8 µM (active).

On to `CCC(=O)OCCC(C)CCC=C(C)C` (stereo unspecified), for which the call in [2], in [3], in assay [4], in assay [5], in assay [6] and in assay [7] was inactive. For the same compound, the call in assay [8], in assay [9], in [10], in [12], in assay [13] and in [17] was inactive. Further, the Potency result in assay [11], in assay [14], in [20], in assay [16] and in assay [19] was “inactive” in each case.

In the case of `O=c1cc(O)c(Cl)c[nH]1`, the call in assay [1], in [2], in assay [3], in assay [4], in assay [5] and in [6] was inactive. For the same compound, the call in assay [7], in [8], in assay [9], in assay [10], in assay [12] and in assay [13] was inactive. Also, the call in [17] was inactive. Besides, the Potency result in assay [11], in assay [14], in assay [20], in [15] and in [18] was “inactive” each time.

With `NS(=O)(=O)c1ccccc1OC(F)(F)F`, the call in assay [1], in assay [3], in assay [4], in assay [5], in assay [6] and in assay [7] was inactive. Also, the call in assay [8], in [9], in assay [10], in assay [12], in [13] and in assay [17] was inactive. The Potency entry in [11], in [14], in assay [20] and in [16] was “inactive” throughout.

Regarding `CC(C)SCc1ccco1`, the call in assay [1], in assay [2], in assay [3], in assay [4], in assay [5] and in assay [6] was inactive. Besides, the outcome in assay [7], in assay [8], in assay [9], in assay [10], in [12] and in assay [13] was inactive. Besides, in assay [17], the result was inactive. Moreover, the Potency entry in assay [11], in [14], in assay [15], in assay [16] and in assay [18] was “inactive” in each case.
